In PubChem BioAssay (Tox21):
Inconclusive results are not listed. Where a call stands in place of a potency, no number is given. Active and inactive are the calls of the source. The call rests on the fitted dose curve; in most records, active means well fitted inhibition curve with a large enough effect in the repeat runs; inconclusive means weak or mixed curves; inactive means flat fitted curve, though single readings scatter.

Assay: qHTS assay to identify small molecule HDAC inhibitors (AID 1259364); further: top concentration of the series differs between compounds; nearly all actives have a fitted effect of over 45% in size
Conditions: HCT-116 HDAC-Glo I/II luminescence, 2 h; series mostly up to 92.4 µM
From the text: U.S. Tox21 Program National Center for Advancing Translational Sciences [NCATS] NIH Chemical Genomics Center [NCGC] U.S. Environmental Protection Agency [EPA] National Institutes of Environmental Health Sciences [NIEHS] National Toxicology Program [NTP] U.S. Food and Drug Administration [FDA] Tox21 Assay Overview: Histone deacetylases (HDACs) are a group of epigenetic enzymes that regulate gene expression by histone deacetylation. HDACs are capable of introducing epigenetic modifications and such aberrations contribute to the onset and progression of several human diseases, thus making HDACs a popular therapeutic target. For identifying endogenous class I/II HDAC inhibitors a homogenous, luminogenic HDAC I/II cell based assay was used to measure the relative activity of class I and II HDACs from cells. Wild type HCT-116 cells were used to screen Tox21 libraries for identifying class I/II HDAC inhibitors.
Tox21 Assay Protocol Summary: HCT-116 cells were dispensed at 1,500 per well in 5uL of culture medium into white solid bottom 1536-well plates (Greiner Bio-One, Monroe, NC) using a Multidrop Combi (Thermo Scientific, Waltham, MA) dispenser. The assay plates were incubated at 37 C and 5% CO2 for an overnight, and then 23nL of compounds dissolved in DMSO and positive control were transferred using a Pintool station (Wako, San Diego, CA). The assay plates were incubated at 37C and 5% CO2 for 2hr. After compound treatment, 4uL of HDAC-Glo reagent (Promega Corporation, Madison, WI) was added to each well of the assay plates using Flying Reagent Dispenser (FRD, Aurora Discovery, San Diego, CA) and incubated the assay plates at room temperature for 30min. The luminescence signal was quantified using a ViewLux plate reader (Perkin Elmer, Shelton, CT).

Row | Compound | Potency
1 | CC1=C(/C=C/C(C)=C\C=C\C(C)=C\C(=O)O)C(C)(C)CCC1 | inactive
2 | CC(C)C(OC(=O)c1ccccc1)C(C)(C)COC(=O)c1ccccc1 (stereo not given) | inactive
3 | Nc1nc(Cl)nc2c1ncn2[C@@H]1O[C@H](CO)[C@@H](O)[C@@H]1F | inactive
4 | N#C/C(=C1/SC[C@@H](c2ccc(Cl)cc2Cl)S1)n1ccnc1 | inactive
5 | O=C(CCCN1CCN(c2ccc(F)cc2)CC1)NC1c2ccccc2CSc2ccccc21 (stereo not given) | inactive
6 | O=C(Nc1ccc([N+](=O)[O-])cc1)Nc1ccc([N+](=O)[O-])cc1 | inactive
7 | NC(=O)Nc1ccc(Cl)c(Cl)c1 | inactive
8 | CC(C)(C)C(=O)C(Oc1ccc(Cl)cc1)n1ccnc1 (stereo not given) | inactive
9 | O=Cc1c(Cl)cccc1Cl | inactive
10 | CN1CCCN=C1/C=C/c1cccs1 | inactive
11 | CCCCN(CCCC)CCCOC(=O)c1ccc(N)cc1 | inactive
12 | CC(C)OCC1CO1 (stereo not given) | inactive
13 | O=[N+]([O-])c1cccc(S(=O)(=O)NCCNS(=O)(=O)c2cccc([N+](=O)[O-])c2)c1 | inactive
14 | CCCCC(=O)O[C@]1(C(=O)CO)CC[C@H]2[C@@H]3CCC4=CC(=O)CC[C@]4(C)[C@H]3[C@@H](O)C[C@@]21C | inactive
15 | COc1cc2[nH]c(=O)[nH]c(=O)c2cc1OC | inactive
16 | CC(=O)OCC(=O)[C@@]12OC(C)(C)O[C@@H]1C[C@H]1[C@@H]3C[C@H](F)C4=CC(=O)C=C[C@]4(C)[C@@]3(F)[C@@H](O)C[C@@]12C | inactive
17 | CCc1cccc(N(C)C(N)=Nc2cccc3ccccc23)c1 | inactive
18 | COc1ccccc1N=Nc1c(S(=O)(=O)O)cc2cc(S(=O)(=O)O)cc(NC(C)=O)c2c1O | inactive
19 | O=C(/C=C/c1ccccc1)OCCCc1ccccc1 | inactive
20 | CC(=O)[C@H]1CC[C@H]2[C@@H]3C[C@H](C)C4=CC(=O)CC[C@]4(C)[C@H]3[C@@H](O)C[C@]12C | inactive

Row | Compound | Potency
21 | CCC(C)=O | inactive
22 | CCC(=O)Oc1ccc(/C(CC)=C(\CC)c2ccc(OC(=O)CC)cc2)cc1 | inactive
23 | CCCOCCOCCO | inactive
24 | CCCOc1ccc(S(=O)(=O)N2CCN(CC)CC2)cc1-c1nc2c(CC)n(Cc3ccccn3)nc2c(=O)[nH]1 | inactive
25 | CCC(C(=O)OCCN(CC)CC)c1ccccc1 (stereo not given) | inactive
26 | Cc1ccc(/C=N/n2c(-c3ccccc3)csc2=S)cc1 | inactive
27 | CC[C@H](NC(=O)c1cc(F)ccc1NS(=O)(=O)c1cccc2cccnc12)c1ccccc1 | inactive
28 | O=C(NCCCN1CCOCC1)c1ccc(Cl)cc1 | inactive
29 | O=C(N[C@@H](c1ccccc1)[C@@H]1CCCCN1)c1cccc(C(F)(F)F)c1Cl | inactive
30 | c1cc[c]([Bi]([c]2ccccc2)[c]2ccccc2)cc1 | inactive
31 | O=C(OCCOCCO)c1ccccc1Nc1cccc(C(F)(F)F)c1 | inactive
32 | CCCCC(=O)O[C@]1(C(=O)CO)[C@@H](C)C[C@H]2[C@@H]3CCC4=CC(=O)C=C[C@]4(C)[C@@]3(F)[C@@H](O)C[C@@]21C | inactive
33 | OC(CCCN1CCCCC1)(c1ccccc1)c1ccccc1 | inactive
34 | CN1CCN(CCCN2c3ccccc3Sc3ccc(S(=O)(=O)N(C)C)cc32)CC1 | inactive
35 | COCCOC(=O)C1=C(C)NC(C)=C(C(=O)OC/C=C/c2ccccc2)C1c1cccc([N+](=O)[O-])c1 (stereo not given) | inactive
36 | CC(=O)CC(c1ccc([N+](=O)[O-])cc1)c1c(O)c2ccccc2oc1=O (stereo not given) | inactive
37 | Nc1ccc(Cl)cc1[N+](=O)[O-] | inactive
38 | CCCCCCCCCCCCCCC[C@H](O)[C@@H](N)CO | inactive
39 | O=C(CCC1CCN(Cc2ccccc2)CC1)c1ccc2c(c1)NCCCC2 | inactive
40 | COCCOC | inactive
